# Test results: PubChem BioAssay
# The source made the active and inactive calls. Unless noted, how the calls were made is not given here.
# Key:
# [1] = A549 cell viability effects, profiling panel, calcein-AM fluorescence, 48 h, basal (AID 1162); settings: higher = more signal; further: test concentration not given here
# [2] = adipocyte viability effects, profiling panel, cell-based, 3T3-L1 adipocytes, calcein-AM fluorescence, 48 h, basal (AID 1163); settings: 3T3-L1 adipocytes viability, higher = more signal; further: test concentration not given here
# [3] = HepG2 cell viability effects, profiling panel, calcein-AM fluorescence, 48 h, basal (AID 1164); settings: higher = more signal; further: test concentration not given here
# [4] = MM1S cell viability effects, profiling panel, calcein-AM fluorescence, 48 h, basal (AID 1165); settings: higher = more signal;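 further: viability of MM1S multiple myeloma cells under basal unstimulated conditions; test concentration not given here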
# [5] = basal RPMI8226 viability, no added stimulus, profiling panel, cell-based, calcein-AM fluorescence, 48 h, PK04 Diversity Set (AID 1166); settings: RPMI8226 myeloma viability, higher = more signal;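 further: cells grown under basal conditions without added stimulus; test concentration not given here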
# [6] = basal HepG2 mitochondrial membrane potential changes, profiling panel, cell-based, JC-1 fluorescence, 24 h, 100 nL compound (AID 1167); settings: higher = more signal; further: test concentration not given here
# [7] = basal 3T3-L1 adipocyte mitochondrial potential changes, profiling panel, cell-based, JC-1 fluorescence, 3T3-L1 adipocytes, 24 h, 100 nL compound (AID 1168); settings: JC-1 mitochondrial fluorescence, higher = more signal, called active from +8 up or from −8 down; further: test concentration not given here
# [8] = basal RPMI8226 mitochondrial membrane potential changes, profiling panel, cell-based, JC-1 fluorescence, 24 h, 100 nL compound (AID 1169); settings: RPMI8226 myeloma, JC-1 mitochondrial potential fluorescence, higher = more signal; further: test concentration not given here
# [9] = basal MM1S mitochondrial membrane potential changes, profiling panel, cell-based, JC-1 fluorescence, 24 h, 100 nL compound (AID 1170); settings: higher = more signal; further: test concentration not given here
# [10] = A549 lung cancer cell viability effects, profiling panel, resazurin fluorescence, 24 h, PK04 Diversity Set (AID 1171); settings: higher = more signal, called active from +8 up or from −8 down; further: test concentration not given here
# [11] = HepG2 liver cancer cell viability effects, profiling panel, resazurin fluorescence, 24 h, PK04 Diversity Set (AID 1172); settings: higher = more signal; further: test concentration not given here
# [12] = basal S. cerevisiae growth modulation, no modifier, primary screen, OD600, strain BY4716, 24 h, basal condition (AID 1173); settings: OD600, 24 h, higher = more signal, called active from +8 up or from −8 down
# [13] = MM1S myeloma cell viability, profiling panel, resazurin fluorescence, basal, 24 h, PK04 Diversity Set (AID 1174); settings: higher = more signal, called active from +8 up or from −8 down;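 further: MM1S multiple myeloma cell line; test concentration not given here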
# [14] = molecular target: Dihydroorotate dehydrogenase (quinone), mitochondrial (Plasmodium falciparum (isolate 3D7)) (UniProt Q08210); experiment: PfDHODH enzyme inhibitors, primary screen, biochemical, C-terminal His tag, absorbance 600 nm (AID 1175); settings: DCIP absorbance 600 nm, higher = more signal, called active from +8 up or from −8 down;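 further: recombinant parasite enzyme with a five histidine tag at its C terminus; test concentration not given here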
# Sequence of Dihydroorotate dehydrogenase (quinone), mitochondrial (Plasmodium falciparum (isolate 3D7)) (Q08210 whole entry, looked up): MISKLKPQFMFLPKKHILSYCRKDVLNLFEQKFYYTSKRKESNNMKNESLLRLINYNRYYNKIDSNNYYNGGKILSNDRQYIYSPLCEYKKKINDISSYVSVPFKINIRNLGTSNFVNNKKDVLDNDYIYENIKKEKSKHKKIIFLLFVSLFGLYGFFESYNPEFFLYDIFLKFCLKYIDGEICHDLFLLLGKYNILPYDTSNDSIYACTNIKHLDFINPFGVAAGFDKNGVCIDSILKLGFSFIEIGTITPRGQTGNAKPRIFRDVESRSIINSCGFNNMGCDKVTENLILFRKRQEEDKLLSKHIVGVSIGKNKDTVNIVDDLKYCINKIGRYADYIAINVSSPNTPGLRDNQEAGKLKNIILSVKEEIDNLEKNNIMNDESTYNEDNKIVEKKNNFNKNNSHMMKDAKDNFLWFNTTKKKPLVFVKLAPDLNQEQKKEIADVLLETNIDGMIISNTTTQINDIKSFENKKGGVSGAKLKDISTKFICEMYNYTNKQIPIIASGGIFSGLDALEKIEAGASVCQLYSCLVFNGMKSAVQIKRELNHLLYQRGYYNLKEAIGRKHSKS
# [15] = P. aeruginosa biofilm formation inhibitors, primary screen, strain PAO1, LB-PBS medium, absorbance 600 nm (AID 1176); further: test concentration not given here; settings: P. aeruginosa PAO1 growth/biofilm, A600, 12 h; higher = more signal
# [16] = S. cerevisiae RM11-1a growth modifiers, primary screen, strain RM11-1a, OD600, basal, 24 h (AID 1177); settings: OD600, 24 h, higher = more signal, called active from +8 up or from −8 down;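 further: cultures grown under basal conditions with no added stressor; test concentration not given here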
# [17] = E. coli acrAB mutant growth effects, primary screen, E. coli filamentation inducers, strain DRC39, OD650, 24 h (AID 1178); settings: higher = more signal, called active from +8 up or from −8 down;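 further: growth measured as culture turbidity by optical density at 650 nm; test concentration not given here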
# [18] = E. coli acrAB mutant growth effects, primary screen, E. coli filamentation inducers, strain DRC39, OD650, 48 h (AID 1179);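 further: screen aims at cell division blockers that make cells filament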; settings: E. coli DRC39 delta-acrAB growth, higher = more signal, called active from +8 up or from −8 down
# [19] = RPMI8226 myeloma cell viability, profiling panel, resazurin fluorescence, basal, 24 h, PK04 Diversity Set (AID 1180); settings: higher = more signal;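 further: RPMI8826 multiple myeloma cell line at 5000 cells per well; test concentration not given here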
# [20] = molecular target: E3 ubiquitin-protein ligase XIAP (Homo sapiens) (UniProt P98170); experiment: XIAP binders, primary screen, biophysical, small-molecule microarray, fluorescence 635 nm (AID 1181); settings: small-molecule microarray binding, higher = more signal;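 further: score merges 667 nm emission and signal to noise over triplicate slides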
# Sequence of E3 ubiquitin-protein ligase XIAP (Homo sapiens) (P98170 whole entry, looked up): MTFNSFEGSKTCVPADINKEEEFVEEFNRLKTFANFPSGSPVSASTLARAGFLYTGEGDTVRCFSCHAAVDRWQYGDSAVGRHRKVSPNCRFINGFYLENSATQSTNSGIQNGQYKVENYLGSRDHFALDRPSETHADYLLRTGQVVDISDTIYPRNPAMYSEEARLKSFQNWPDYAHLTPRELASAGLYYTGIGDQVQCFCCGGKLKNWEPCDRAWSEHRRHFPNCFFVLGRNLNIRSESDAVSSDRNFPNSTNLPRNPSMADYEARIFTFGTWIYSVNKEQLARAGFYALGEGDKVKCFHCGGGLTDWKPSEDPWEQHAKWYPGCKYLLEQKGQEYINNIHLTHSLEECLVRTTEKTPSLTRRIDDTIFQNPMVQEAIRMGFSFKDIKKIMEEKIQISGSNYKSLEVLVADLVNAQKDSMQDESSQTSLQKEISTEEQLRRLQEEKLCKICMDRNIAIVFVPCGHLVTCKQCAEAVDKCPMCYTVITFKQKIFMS
SMILES,z-score [1],z-score [2],z-score [3],z-score [4],z-score [5],z-score [6],z-score [7],z-score [8],z-score [9],z-score [10],z-score [11],z-score [12],z-score [13],composite z-score [14],z-score [15],z-score [16],z-score [17],z-score [18],z-score [19],composite z-score [20]
COC(=O)[C@@]1(Cc2ccccc2)[C@H]2c3cc(C(=O)N4CCCC4)n(C[C@H](O)CO)c3C[C@H]2CN1C(=O)c1ccccc1,-1.11,-0.154,0.0709,0.37,0.302,0.438,-0.128 (inactive),-0.0296,-0.3,-0.63 (inactive),-0.476,1.08 (inactive),-0.688 (inactive),0.355 (inactive),0.0818 (inactive),0.267 (inactive),-0.685 (inactive),-0.299 (inactive),-0.746,-0.099
COCCOC(=O)N1C(=O)[C@@]2(c3cc(C#CC4(O)CCCCCC4)ccc31)[C@H](c1ccccc1OCCO)N1[C@H](c3ccccc3)[C@H](c3ccccc3)OC(=O)[C@H]1[C@@H]2C(N)=O,-2.37,0.943,-4.78,-3.43,-4.62,-2.3,1.8 (inactive),-1.14,-1.88,-2.94 (inactive),-1.51,1.53 (inactive),-8.29 (active),0.173 (inactive),1.91 (inactive),2.91 (inactive),-0.197 (inactive),-0.31 (inactive),-6.79,-0.287
O=c1cccc(-c2cccc(Cl)c2)o1,-1.09,-0.164,-0.0227,-0.345,-0.895,-0.687,0.308 (inactive),0.86,-0.024,0.0053 (inactive),-0.381,-8.75 (active),0.149 (inactive),-0.0422 (inactive),-0.377 (inactive),-0.401 (inactive),0.304 (inactive),-0.326 (inactive),-0.4,-0.0052
CC1CC/C=C\[C@H]2OC34C=CCN(C(C)C)C(=O)[C@H]3N(CCCCCO)C(=O)[C@@H]4C2C(=O)O1 (stereo not given in full),1.85,0.601,0.29,1.84,-1.4,0.583,0.633 (inactive),-0.137,1.9,0.98 (inactive),0.551,-0.436 (inactive),1.46 (inactive),-1.16 (inactive),-1.28 (inactive),-0.171 (inactive),1.01 (inactive),1.07 (inactive),0.894,-0.304
C[n+]1ccc(CCCO)cc1,-0.566,0.927,-0.96,0.375,-1.77,-0.0921,-0.321 (inactive),-0.502,0.0343,-1.15 (inactive),-0.744,0.883 (inactive),-0.255 (inactive),-4.35 (inactive),-0.199 (inactive),0.684 (inactive),-1.02 (inactive),-1.1 (inactive),-0.551,0.769
COC(=O)[C@@]1(Cc2ccc(OC)cc2)[C@H]2c3cc(C(=O)N(C)C)n(Cc4nc5ccccc5[nH]4)c3C[C@H]2CN1C(=O)c1ccccc1,-2.46,-0.529,-1.79,-1.37,-3.86,2.13,-1.24 (inactive),-0.737,-1.49,-0.88 (inactive),0.014,1.03 (inactive),-1.45 (inactive),-0.291 (inactive),-0.0982 (inactive),1.11 (inactive),-0.614 (inactive),-1.18 (inactive),-2.51,0.382
CC=CC(O)C1C=CC2C(=O)N(C)C(=O)C2N1N1CCCCC1 (stereo not given),-0.0516,-2.06,-0.843,-0.714,-0.922,-1.52,-1.36 (inactive),-0.615,-0.00172,-0.232 (inactive),-0.245,0.383 (inactive),-0.986 (inactive),-0.811 (inactive),0.378 (inactive),-0.714 (inactive),-1.07 (inactive),-0.923 (inactive),-1.36,-0.114
Cc1ccc(S[C@]2(C(=O)NCCN3CCOCC3)CC(=O)N(Cc3ccccc3C(F)(F)F)[C@@H]2c2ccc(CO)cc2I)cc1,-0.209,-0.292,-0.695,-2.85,-2.15,-0.178,-1.03 (inactive),-0.793,-2.36,0.683 (inactive),0.628,-3.34 (inactive),-2.71 (inactive),-0.323 (inactive),0.875 (inactive),-1.57 (inactive),0.142 (inactive),0.0559 (inactive),-2.22,-0.17
CCCC=C(CCC)[C@@H](NP(=O)(c1ccccc1)c1ccccc1)c1ccc(C(F)(F)F)cc1,-0.779,-0.531,-0.365,0.463,0.218,-0.497,-1.53 (inactive),0.72,-0.379,0.472 (inactive),1.02,0.534 (inactive),0.839 (inactive),0.0197 (inactive),-0.511 (inactive),-0.359 (inactive),0.3 (inactive),-0.93 (inactive),0.495,0.328
C=C[C@@H](C)[C@H](OC(=O)Nc1ccc(SC)cc1)c1ccc(OCCO)cc1,-0.848,0.54,0.0237,0.191,0.794,-0.692,0.396 (inactive),0.917,-1.13,-0.0363 (inactive),0.571,-3.42 (inactive),-0.0261 (inactive),-1.16 (inactive),0.638 (inactive),0.0728 (inactive),-0.217 (inactive),0.511 (inactive),0.152,-0.111
C=CCNC(=O)[C@@H]1[C@H]2C(=O)O[C@H](c3ccccc3)[C@H](c3ccccc3)N2[C@H](c2ccccc2OCCO)[C@@]12C(=O)N(C(=O)OCCOC)c1ccc(C#CC3=CCCCC3)cc12,0.428,1.16,-0.555,-2.48,-2.4,-0.149,1.74 (inactive),-1.01,-1.82,-0.996 (inactive),0.402,0.466 (inactive),-1 (inactive),-0.458 (inactive),2.19 (inactive),1.08 (inactive),0.368 (inactive),0.628 (inactive),-1.31,0.0683
COc1ccc(C(O)C2C=CC3C(=O)N(Cc4ccccc4)C(=O)C3N2n2cnnc2)c2ccccc12 (stereo not given),0.0609,0.936,0.0591,0.405,-1.34,-0.722,0.895 (inactive),-0.992,-0.129,-0.96 (inactive),-1.05,0.373 (inactive),-1.47 (inactive),-0.609 (inactive),-0.722 (inactive),-0.975 (inactive),-0.597 (inactive),-0.706 (inactive),-1.06,0.176
[N-]=[N+]=Nc1ccccc1[C@H]1OC(c2ccc(OCCCO)cc2)=N[C@@]1(CCS(=O)(=O)c1ccccc1)C(=O)N1CCCCC1,-0.851,1.5,-0.641,-1.56,-2.7,0.43,-0.903 (inactive),-0.877,-0.801,-1.01 (inactive),0.186,-0.0728 (inactive),-1.63 (inactive),-0.792 (inactive),0.715 (inactive),0.836 (inactive),0.21 (inactive),-0.714 (inactive),-1.64,-0.0884
O=C1C[C@@](C(=O)NCC(F)(F)F)(c2ccc([N+](=O)[O-])cc2)[C@@H](c2ccc(CO)cc2)N1C1CCCCC1,-0.113,-1.03,0.268,-1.34,0.258,0.0995,-1.12 (inactive),0.685,0.0421,0.423 (inactive),-0.289,-0.693 (inactive),-0.39 (inactive),-0.356 (inactive),0.416 (inactive),-0.815 (inactive),0.659 (inactive),0.0421 (inactive),-0.12,-0.209
O=C1C[C@]2(c3ccc([N+](=O)[O-])cc3)C(=O)N(Cc3ccccc3)c3cc(CO)ccc3[C@H]2N1CC12CC3CC(CC(C3)C1)C2,0.376,-1.02,1.51,0.397,0.329,-0.821,0.286 (inactive),0.589,-1.02,-0.849 (inactive),-0.566,-0.0685 (inactive),-0.434 (inactive),-3.36 (inactive),0.848 (inactive),-0.268 (inactive),-0.22 (inactive),0.0276 (inactive),-0.717,-0.133
